# Source: PubChem BioAssay (NCATS)
# Results filed as inconclusive are left out. Where a call stands in place of a potency, no number is given. A number with no mark means an inactive call. Activity calls are given as the source filed them. The call rests on the fitted dose curve; in most records, active means well fitted cell-killing curve with a large enough effect; inconclusive means small, poorly fitted or top-dose-only effect, or effect the other way; inactive means flat fitted curve, though single readings scatter.
# What was measured:
# Assay in all cases: Primary qHTS to identify gynecologic anti-cancer compounds using libraries of approved drugs and bioactive compounds (AID 1345084); further: nearly all actives have a fitted effect of over 55% in size
# C33A = conditions: Gynecologic cancer cell panel viability, ATPlite luminescence, 48 h; series mostly up to 57.5 µM
# Summary of the method: (§1)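 Cytotoxicity screen measuring ATP content by luciferase luminescence. Each compound is applied at five concentrations for 48 h at 37 C with 5% CO2.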
# CAOV3 = conditions: Gynecologic cancer cell panel viability, ATPlite luminescence, 48 h; series mostly up to 57.5 µM
# Summary of the method: as §1
# Es-2 = conditions: Gynecologic cancer cell panel viability, ATPlite luminescence, 48 h; series mostly up to 57.5 µM
# Summary of the method: as §1
# HeLa = conditions: Gynecologic cancer cell panel viability, ATPlite luminescence, 48 h; series mostly up to 57.5 µM
# Summary of the method: as §1
# Hek293T = conditions: Gynecologic cancer cell panel viability, ATPlite luminescence, 48 h, control line for the selectivity index; series mostly up to 57.5 µM
# Summary of the method: as §1
# JEG-3 = conditions: Gynecologic cancer cell panel viability, ATPlite luminescence, 48 h; series mostly up to 57.5 µM
# Summary of the method: as §1
# OV90 = conditions: Gynecologic cancer cell panel viability, ATPlite luminescence, 48 h; series mostly up to 57.5 µM
# Summary of the method: as §1
# PA-1 = conditions: Gynecologic cancer cell panel viability, ATPlite luminescence, 48 h; series mostly up to 57.5 µM
# Summary of the method: as §1
# SKOV3 = conditions: Gynecologic cancer cell panel viability, ATPlite luminescence, 48 h; series mostly up to 57.5 µM
# Summary of the method: as §1
# Tov-21-G = conditions: Gynecologic cancer cell panel viability, ATPlite luminescence, 48 h; series mostly up to 57.5 µM
# Summary of the method: as §1
# Tov112D = conditions: Gynecologic cancer cell panel viability, ATPlite luminescence, 48 h; series mostly up to 57.5 µM
# Summary of the method: as §1
# CASKI = conditions: Gynecologic cancer cell panel viability, ATPlite luminescence, 48 h; series mostly up to 57.5 µM
# Summary of the method: as §1
# Potency means the concentration at half of the fitted maximal effect.
smiles,measurement,setting,value
Cc1nc(N2CCN(C(=O)c3ccco3)CC2)c2c3c(sc2n1)CCCC3,Potency,C33A,inactive
same,Potency,CAOV3,inactive
same,Potency,Es-2,inactive
same,Potency,HeLa,inactive
same,Potency,Hek293T,inactive
same,Potency,JEG-3,inactive
same,Potency,OV90,inactive
same,Potency,PA-1,inactive
same,Potency,SKOV3,inactive
same,Potency,Tov-21-G,inactive
same,Potency,Tov112D,inactive
CC1CC(=O)C2=C(C1)C1OC1C1(O)C2C(=O)c2cccc(O)c2C1O (stereo not given),Potency,C33A,inactive
same,Potency,CAOV3,inactive
same,Potency,CASKI,inactive
same,Potency,Hek293T,inactive
same,Potency,OV90,inactive
same,Potency,SKOV3,inactive
same,Potency,Tov112D,0.0891 µM (active)
CCCn1ncc(CN2CCCC(C(=O)c3cccc(OC(C)C)c3)C2)c1C (stereo not given),Potency,C33A,inactive
same,Potency,CAOV3,inactive
same,Potency,Es-2,inactive
same,Potency,HeLa,inactive
same,Potency,Hek293T,inactive
same,Potency,JEG-3,inactive
same,Potency,PA-1,inactive
same,Potency,Tov-21-G,inactive
same,Potency,Tov112D,inactive
N#C/C(=C1\Nc2ccccc2S1)c1ccnc(NCCc2cccnc2)n1,Potency,C33A,inactive
same,Potency,CAOV3,inactive
same,Potency,CASKI,inactive
same,Potency,JEG-3,inactive
same,Potency,OV90,inactive
same,Potency,Tov112D,inactive
COc1cc2ncnc(Nc3ccc(O)c(Br)c3)c2cc1OC,Potency,C33A,inactive
same,Potency,CAOV3,inactive
same,Potency,Es-2,inactive
same,Potency,HeLa,inactive
same,Potency,Hek293T,inactive
same,Potency,JEG-3,inactive
same,Potency,OV90,inactive
same,Potency,Tov112D,inactive
CC1(C)SCCN(S(=O)(=O)c2ccc(Oc3ccncc3)cc2)[C@H]1C(=O)NO,Potency,C33A,inactive
same,Potency,CAOV3,inactive
same,Potency,Es-2,inactive
same,Potency,HeLa,inactive
same,Potency,Hek293T,inactive
same,Potency,JEG-3,inactive
same,Potency,OV90,inactive
same,Potency,PA-1,inactive
same,Potency,SKOV3,inactive
same,Potency,Tov-21-G,inactive
same,Potency,Tov112D,inactive
O=C(c1ccc(OC(F)F)c(C#Cc2ccccn2)c1)N1Cc2cccnc2C1,Potency,C33A,inactive
same,Potency,CAOV3,inactive
same,Potency,CASKI,inactive
same,Potency,Hek293T,inactive
same,Potency,JEG-3,inactive
same,Potency,OV90,inactive
COc1c(C)cc(NC(=O)c2nn(Cc3ccc(F)cc3)c3c2CN(C(=O)c2ccc[nH]2)C[C@]3(C)C(N)=O)cc1C,"activity change, negative = cytotoxicity",C33A,12.3% [at 11.6 µM]
same,"activity change, negative = cytotoxicity",CASKI,-0.257% [at 11.6 µM]
same,"activity change, negative = cytotoxicity",Es-2,4.64% [at 11.6 µM]
same,"activity change, negative = cytotoxicity",HeLa,-7.03% [at 11.6 µM]
same,"activity change, negative = cytotoxicity",Hek293T,7.03% [at 11.6 µM]
same,"activity change, negative = cytotoxicity",JEG-3,1.95% [at 11.6 µM]
same,"activity change, negative = cytotoxicity",OV90,16.4% [at 11.6 µM]
same,"activity change, negative = cytotoxicity",PA-1,15.5% [at 11.6 µM]
same,"activity change, negative = cytotoxicity",SKOV3,-24.2% [at 11.6 µM]
same,"activity change, negative = cytotoxicity",Tov-21-G,11.9% [at 11.6 µM]
same,"activity change, negative = cytotoxicity",Tov112D,9.54% [at 11.6 µM]
COC1CC(=O)C23C(=O)NC(Cc4c[nH]c5ccccc45)C2C(C)C2(C)OC2C3/C=C/CC(C)CC1O (stereo not given),Potency,C33A,inactive
same,Potency,CAOV3,inactive
same,Potency,Es-2,inactive
same,Potency,Hek293T,inactive
same,Potency,OV90,inactive
same,Potency,SKOV3,8.91 µM (active)
same,Potency,Tov112D,inactive
CCC(CC)C(c1ccc(Nc2nc3ccccc3s2)cc1)n1cncn1 (stereo not given),Potency,C33A,25.1 µM (active)
same,Potency,CAOV3,28.2 µM (active)
same,Potency,HeLa,35.5 µM (active)
same,Potency,JEG-3,31.6 µM (active)
same,Potency,OV90,31.6 µM (active)
same,Potency,PA-1,22.4 µM (active)
same,Potency,Tov112D,22.4 µM (active)
Cc1[nH]c(/C=C2\C(=O)Nc3cc(-c4ccccc4)ccc32)c(C)c1CCC(=O)O,Potency,C33A,inactive
same,Potency,CAOV3,inactive
same,Potency,JEG-3,inactive
same,Potency,OV90,inactive
same,Potency,Tov112D,inactive
CC(=O)OC1CC(C)(C(=O)O)CC2C3=CC(=O)C4C5(C)CCC(OC6OC(C(=O)O)C(O)C(O)C6OC6OC(C(=O)O)C(O)C(O)C6O)C(C)(C)C5CCC4(C)C3(C)CCC12C (stereo not given),"activity change, negative = cytotoxicity",C33A,10.4% [at 11.6 µM]
same,"activity change, negative = cytotoxicity",CASKI,12.9% [at 11.6 µM]
same,"activity change, negative = cytotoxicity",Es-2,12.5% [at 11.6 µM]
same,"activity change, negative = cytotoxicity",HeLa,14.8% [at 11.6 µM]
same,"activity change, negative = cytotoxicity",Hek293T,7.86% [at 11.6 µM]
same,"activity change, negative = cytotoxicity",JEG-3,5.64% [at 11.6 µM]
same,"activity change, negative = cytotoxicity",OV90,2.42% [at 11.6 µM]
same,"activity change, negative = cytotoxicity",PA-1,22.8% [at 11.6 µM]
same,"activity change, negative = cytotoxicity",SKOV3,0% [at 11.6 µM]
same,"activity change, negative = cytotoxicity",Tov-21-G,-2.43% [at 11.6 µM]
same,"activity change, negative = cytotoxicity",Tov112D,-0.209% [at 11.6 µM]
CC/C(C)=C/C(=O)OC1C(OC2(C)CCC3C(C4C(C)CCC42)C3(C)C)OC(C)C(O)C1O (stereo not given),Potency,C33A,inactive
same,Potency,CASKI,inactive
same,Potency,Es-2,inactive
same,Potency,HeLa,inactive
same,Potency,Hek293T,inactive
same,Potency,JEG-3,inactive
same,Potency,OV90,inactive
same,Potency,PA-1,inactive
same,Potency,SKOV3,inactive
same,Potency,Tov-21-G,inactive
same,Potency,Tov112D,inactive
